Usually inhibition stands for the drop in the measured response relative to a control, in per cent.

Data on 36 compounds can be found in ChEMBL document CHEMBL3433997, “St. Jude Leishmania screening dataset” (2016).

What all share (type): functional
For experiment [1], the target named is Solute carrier family 2, facilitated glucose transporter member 1 (Homo sapiens) (UniProt P11166). As to the kind of experiment: ST_JUDE_LEISH: Cytotoxicity at 2uM final concentration against transgenic Leishmania Mexicana promastigotes LmGLUT1 that are glucose transport deficient and complemented with the human glucose transporter GLUT1. Activity is measured by DNA content using SYBR green in vitro.
Chain of Solute carrier family 2, facilitated glucose transporter member 1 (Homo sapiens) (P11166 whole entry): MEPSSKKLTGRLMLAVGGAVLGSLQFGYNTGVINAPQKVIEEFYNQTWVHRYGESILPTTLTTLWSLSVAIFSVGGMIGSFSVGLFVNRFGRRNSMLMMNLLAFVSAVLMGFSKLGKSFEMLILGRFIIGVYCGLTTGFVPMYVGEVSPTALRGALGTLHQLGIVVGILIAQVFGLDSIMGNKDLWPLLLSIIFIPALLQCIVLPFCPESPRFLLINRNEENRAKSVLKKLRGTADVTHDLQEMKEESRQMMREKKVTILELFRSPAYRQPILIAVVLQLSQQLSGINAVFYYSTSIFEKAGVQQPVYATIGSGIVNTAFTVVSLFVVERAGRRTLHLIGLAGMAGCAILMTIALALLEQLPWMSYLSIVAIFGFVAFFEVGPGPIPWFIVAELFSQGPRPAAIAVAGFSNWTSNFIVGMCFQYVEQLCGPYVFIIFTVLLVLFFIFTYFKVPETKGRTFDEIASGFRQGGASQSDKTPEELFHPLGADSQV

Experiment [2] concerns the target Hexose transporter 1 (Plasmodium falciparum) (UniProt O97467). Put plainly: ST_JUDE_LEISH: Cytotoxicity at 2uM final concentration against transgenic Leishmania Mexicana promastigotes LmPfHT that are glucose transport deficient and complemented with the Plasmodium falciparum hexose transporter. Activity is measured by DNA content using SYBR green in vitro.
In experiment [3] the target is Glucose transporter (Leishmania mexicana) (UniProt O61059). As to the kind of experiment: ST_JUDE_LEISH: Cytotoxicity at 2uM final concentration against transgenic Leishmania Mexicana promastigotes LmGT2 that are glucose transport deficient and complemented with the L. Mexicana glucose transporter 2. Activity is measured by DNA content using SYBR green in vitro.

Take `Cc1nc(-c2cccc(NCc3ccccc3)c2)[nH]c1C`: the values for the inhibition in experiment [1], in experiment [2] and in experiment [3] were 6.94%, 7.04% and 1.13%, respectively.
On the same counts, the results for `Cc1ccc2[nH]c(-c3ccccc3)cc(=NN=Cc3cccnc3)c2c1` are 1.16%, 0.03% and -2.99%.
On the same counts, the results for `CCc1cn2c3c(cc(C(=O)N[C@@H](Cc4ccccc4)[C@H](O)CNC4CC4)cc13)N(CC)S(=O)(=O)CC2` are -0.74%, -0.31% and 0.02%.
For `O=C(Nc1ccncc1)c1cn(-c2ccccc2)nc1-c1cccs1` the same measures were 5.19%, 2.4% and 3.52%.
For the compound `O=C(NCCc1ccccc1)c1cc(-c2cccnc2)cnc1NCC1CC1`, the values for the inhibition in experiment [1], in experiment [2] and in experiment [3] were 3.62%, 6.01% and 1.98%, respectively.
For `CC(C)C1c2ccc(O)cc2CC2C(=O)N(C3CCCCC3)C(=O)N21` (stereo not drawn) the same measures were -1.04%, -1% and -0.94%.
On the same counts, the results for `O=S(=O)(Nc1cccc(CCN2CCC(N3CCCCC3)CC2)c1)c1ccccc1C(F)(F)F` are 1.15%, 0.31% and -2.06%.
For the compound `CC(C)(C)c1ccc(N2C(N)=NC(N)=NC2(C)C)cc1Cl`, the values for the inhibition in experiment [1], in experiment [2] and in experiment [3] were 9.03%, 7.39% and 5.67%, respectively.
For `COc1cc(CCON2C(N)=NC(N)=NC2(C)C)cc(OC)c1OC` the same measures were 2.34%, 0.73% and 1.04%.
On the same counts, the results for `Oc1ccc(CCNc2nc(NCCOc3cccc4ccccc34)nc(N3CCNCC3)n2)cc1` are 3.36%, 0.4% and 2.56%.
For `CCN(CC)CCCC(C)Nc1c2ccc(Cl)cc2nc2ccc(OC)cc12` (stereo not drawn), the inhibition was determined as 5.81% in experiment [1], 1.67% in experiment [2] and 3.71% in experiment [3].
For `COc1cc2ncnc(Nc3ccc(OC(F)(F)c4ccccc4)cc3)c2cc1OC` the same measures were 9.55%, 10.8% and 7.93%.
Regarding `CN(C)CCOc1ccc(N2CCN(CCCCNC(=O)c3ccc(NC(=O)c4ccc(Cl)cc4)cc3)CC2)cc1`, the values for the inhibition in experiment [1], in experiment [2] and in experiment [3] were 0.54%, 0.36% and 3.48%, respectively.
For `Cn1c(Nc2cc(C(C)(C)C)on2)nc2cc(Nc3ccnc(Nc4ccc(CS(C)(=O)=O)cc4)n3)ccc21` the same measures were 1.46%, 1.48% and 2.34%.
With `Oc1c(Br)cc2oc3c(c2c1CNCc1ccccc1)CCCC3`, the inhibition in experiment [1] is -0.72%; in experiment [2], -0.92%; in experiment [3] it was -0.81%.
On the same counts, the results for `O=C(Nc1ccc(C(=O)OCC2CCCN3CCCCC23)cc1)c1ccc(Cl)c(Cl)c1` (stereo not drawn) are 0.06%, -0.05% and 0.18%.
For the compound `Fc1ccc2[nH]c(-c3cccc(-c4ccc(CN5CCN(CCN6CCOCC6)CC5)cc4)c3)nc2c1`, the inhibition in experiment [1] stood at 1.26%; in experiment [2], 1.68%; in experiment [3], 1.79%.
As for `COc1cc(Nc2nccc(Nc3ccc4c(C)n[nH]c4c3)n2)cc2ccccc12`, the inhibition in experiment [1] is 5.04%; in experiment [2] it was 2.79%; in experiment [3], -0.29%.
On the same counts, the results for `O=C(Cc1c[nH]cn1)Nc1cccc(-c2ccc(-c3nc4ccccc4[nH]3)cc2)c1` are 1.81%, 3.82% and -0.08%.
`CC(C)C[C@@H](C(=O)N[C@@H](CCCCNC(=O)OCc1ccccc1)C(=O)Nc1nccs1)[C@H](C)N(O)C=O`: the inhibition in experiment [1] was determined as 3.19%; in experiment [2], 3.38%; in experiment [3], 0.49%.
On the same counts, the results for `COc1ccc2nc3cc(Cl)ccc3c(NCCNCC(O)CO)c2n1` (stereo not drawn) are 7.93%, 6.76% and 5.98%.
On the same counts, the results for `CCCCSc1c(CNCCCCCCNCc2ccc3ccccc3c2SCCCC)ccc2ccccc12` are 10.7%, 5.83% and 0.58%.
On the same counts, the results for `O=C(Nc1ccc(-c2nc3ccccc3[nH]2)cc1)c1cccc([N+](=O)[O-])c1` are 1.01%, -1.86% and -1.09%.
As for `COc1cccc(NC(=O)c2ccc(NCCCN3CCC(C)CC3)c([N+](=O)[O-])c2)c1`, the inhibition in experiment [1] amounted to 76.1%; in experiment [2], 41.7%; in experiment [3], 12.8%.
For `N=C(N)CCN(Cc1ccccc1)c1ccc(Cl)cc1` the same measures were -1.51%, -1.28% and -1.35%.
On the same counts, the results for `COc1ccc2nccc([C@@H](O)CN3CCC(NC(=O)C(c4cc5ccccc5o4)N4CCC(Cc5ccccc5)CC4)CC3)c2c1` (stereo partly drawn) are 5.02%, 3.03% and 2.23%.
On the same counts, the results for `O=C(Nc1ccc(CN2CCOCC2)cc1)c1ccc(-c2ccc(Cl)cc2)o1` are -0.08%, -0.82% and -4.75%.
As to `COc1ccc(-c2onc(C(F)(F)F)c2-c2cc3ccccc3o2)c(O)c1`, the inhibition in experiment [1] was 0.61%; in experiment [2], 0.82%; in experiment [3], 0.58%.
On the same counts, the results for `COc1ccc2cc(-c3nc(-c4c(Cl)cccc4Cl)[nH]c3-c3ccnc(NCCC4CCCN4C)c3)ccc2c1` (stereo not drawn) are 29.7%, 12.8% and 8.98%.
Take `OC(c1ccc(Cl)cc1)(c1ccc(Cl)cc1)C(c1ccc(Cl)cc1)n1ccnc1` (stereo not drawn): the inhibition in experiment [1] came out at 8.37%; in experiment [2], 4.21%; in experiment [3], 2.69%.
For `Cc1ccc(Cl)cc1NC(=O)c1c(-c2ccccc2Cl)noc1C`, the inhibition in experiment [1] was -0.47%; in experiment [2], -1.54%; in experiment [3], -0.61%.
As for `CCc1cn(CCCOC)c2ccc(C(=O)N[C@@H](Cc3ccccc3)[C@H](O)CNCc3cccc(C(F)(F)F)c3)cc12`, the results for the inhibition in experiment [1], in experiment [2] and in experiment [3] were 3.43%, 2.52% and 2.24%, respectively.
On the same counts, the results for `CCOC(=O)c1sc(C(C)Nc2ccccc2)nc1-c1ccccc1` (stereo not drawn) are 0.89%, -0.3% and -1.6%.
On the same counts, the results for `Cn1cncc1C(=O)Nc1cccc(-c2ccc(-c3nc4cc(C(F)(F)F)ccc4[nH]3)cc2)c1` are 9.17%, 6.73% and 5.1%.
In the case of `c1ccc(CN2CCc3cc4nccc(N5CCNCC5)c4cc32)cc1`, the inhibition is -3.94% in experiment [1], -1.76% in experiment [2] and 0.88% in experiment [3].
On the same counts, the results for `CC(=O)N[C@@H]1c2cc(C(C)=O)ccc2OC(C)(C)[C@@H]1O` are -0.93%, -0.7% and -0.73%.
